Results on 17 compounds are retold here after PubChem BioAssay (EPA / NIEHS).

Test [1] in a line: CCTE_Deisenroth_5AR_NBTE_donor: CCTE's 5alpha-reductase NanoBRET Target Engagement Assay […], Deisenroth Lab (AID 2284319). The following applies: actives raise or lower the signal. The gist of the method:
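HEK293T cells transiently expressing SRD5A2-NanoLuc, exposed 5 h to chemicals (8 points, 10 nM - 29.9 uM), with testosterone tracer for the final 2 h. Donor luminescence at 460 nm read after Nano-Glo substrate plus extracellular NanoLuc inhibitor; bidirectional fit versus DMSO.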
On the technique in general: In BRET a luciferase serves as donor, and the signal depends on an acceptor being close.

The nature of test [2]: CCTE_Deisenroth_5AR_NBTE_acceptor: CCTE's 5alpha-reductase NanoBRET Target Engagement Assay - Autofluorescence Screen, Deisenroth Lab (AID 2284321).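 Note: compound fluorescence in the acceptor channel under 460 nm excitation flags autofluorescence artifacts.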 The following applies: actives raise or lower the signal. The method in brief: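 Autofluorescence counter-screen: chemicals at an assumed nominal 100 uM in DMSO were scanned in three independent runs with 460 nm excitation. Gain or loss of acceptor signal was fitted bidirectionally against DMSO.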

The subject of test [3] is SRD5A2 (gene 6716). Briefly: CCTE_Deisenroth_5AR_NBTE_ratio: CCTE's 5alpha-reductase NanoBRET Target Engagement Assay - Ratio, Deisenroth Lab (AID 2284322). The settings on record: actives raise or lower the signal. The method in brief:
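HEK293T transiently expressing SRD5A2-NanoLuc; cells exposed to chemical (8-point, 10 nM - 29.9 uM) for 5 h total, testosterone tracer added for final 2 h. NanoBRET acceptor/donor ratio (650/460 nm), bidirectional fit vs DMSO.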

Test [4] concerns IYD (gene 389434). Kind of test: CCTE_GLTED_hIYD: CCTE's human Iodotyrosine Deiodinase (xIYD) Inhibition Assay, Great Lakes Toxicology and Ecology Division (GLTED) Lab (AID 2284317; active = hit-call score of the fitted dose curve at least 0.9, where 1 is the maximum;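 note: cell-free human IYD enzyme made in baculovirus insect cells; iodide freed from monoiodotyrosine measured by cerium arsenite color change at 420 nm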). The gist of the method:
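hIYD: baculovirus-expressed human IYD deiodinated monoiodotyrosine for 3 h with test chemical; free iodide was measured by Sandell-Kolthoff absorbance at 420 nm and normalized to MNT and DMSO/NaOH controls.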

Read-out in test [5]: CD69, CD69 (gene 969)
Briefly: BSK_LPS_CD69: BioMAP Diversity Plus: LPS Assay for CD69 Biomarker Activity (AID 2284303). The settings on record: primary human HUVEC with PBMC. The method in brief: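 Human umbilical vein endothelial cells co-cultured with PBMC under LPS stimulation, chemical exposure 24 h; cell-surface CD69 measured by ELISA and fitted in the positive direction versus DMSO.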

Test [6] relates to TTR (gene 7276). Briefly: CCTE_GLTED_hTTR_0.5uM: CCTE's human Transthyretin (hTTR) Inhibition Assay, with 0.5uM TTR, Great Lakes Toxicology and Ecology Division (GLTED) Lab (AID 2284320). The method in brief:
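Cell-free displacement assay in which human TTR at 0.5 uM was incubated with test chemical for 2 h. Displacement of the ANSA probe was read by fluorescence at 380 nm excitation/475 nm emission. Loss of signal was fitted in the positive direction versus DMSO.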

Test [7] is described as follows: IUF_NPC2a_radial_glia_migration_72hr: Leibniz Research Institute for Environmental Medicine (IUF) 72-hour Neural Progenitor Cell Migration Assay for Radial Glia Migration (NPC2a) (AID 2284299). The gist of the method:
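Human fetal neural progenitor spheres (0.3 mm) plated on poly-D-lysine/laminin in N2 differentiation medium and exposed from day 0 at 7 concentrations; radial glia migration distance from sphere edge measured at 72 h on brightfield images, mean of four directions, vs DMSO.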

Test [8] can be described thus: IUF_NPC2b_neuronal_migration_120hr: Leibniz Research Institute for Environmental Medicine (IUF) 120-hour Neural Progenitor Cell Migration Assay for Neuron Migration (NPC2b) (AID 2284300). The method in brief: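 0.3 mm hNPC spheres on poly-D-lysine/laminin in N2 differentiation medium exposed 120 h, half-medium refresh day 3; 7 concentrations, DMSO max 0.1%. Neuron (TUBB3) distance from sphere core by ICC imaging, normalised to radial glia migration.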

The nature of test [9]: IUF_NPC3_neuronal_differentiation_120hr: Leibniz Research Institute for Environmental Medicine (IUF) 120-hour Neuronal Differentiation Assay (NPC3) (AID 2284301). The gist of the method: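 Human fetal (GW 16-19) neural progenitor spheres (0.3 mm) plated on poly-D-lysine/laminin in N2 differentiation medium, exposed 120 h at 37C with half-medium renewal day 3; 7 concentrations. TUBB3+ cells as % of Hoechst nuclei, CNN-identified; DMSO baseline.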

Test [10] in a line: IUF_NPC4_neurite_length_120hr: Leibniz Research Institute for Environmental Medicine (IUF) 120-hour Neuronal Morphology Assay for Neurite Length (NPC4) (AID 2284302). The method in brief:
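Human fetal neural progenitor spheres (0.3 mm) plated on poly-D-lysine/laminin in N2 differentiation medium, exposed from day 0 for 120 h with half-medium refresh at day 3, 37C. Mean neurite length (um) of TUBB3-positive neurons from skeletonized immunostaining images; DMSO ≤0.1%.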

The nature of test [11]: IUF_NPC5_oligodendrocyte_differentiation_120hr: Leibniz Research Institute for Environmental Medicine (IUF) 120-hour Oligodendrocyte Differentiation Assay (NPC5) (AID 2284304; active = hit-call score of the fitted dose curve at least 0.9, where 1 is the maximum;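 note: primary human fetal neural progenitor spheres plated to migrate and differentiate; share of O4-positive cells among Hoechst nuclei found by CNN image analysis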). The method in brief:
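Human fetal neural progenitor spheres (0.3 mm) plated on poly-D-lysine/laminin in N2 differentiation medium and exposed for 120 h at 7 concentrations, with half-medium renewal at day 3. O4-positive cells identified by CNN, expressed as percent of Hoechst nuclei.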

A short description of test [12]: IUF_NPC4_neurite_area_120hr: Leibniz Research Institute for Environmental Medicine (IUF) 120-hour Neuronal Morphology Assay for Neurite Area (NPC4) (AID 2284305; active = hit-call score of the fitted dose curve at least 0.9, where 1 is the maximum). The gist of the method:
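Human fetal neural progenitor spheres (0.3 mm) plated on poly-D-lysine/laminin in N2 differentiation medium, exposed 120 h (7 concentrations, DMSO ≤0.1%, half-medium refresh day 3). Fixed, TUBB3 immunostained; mean neurite area per neuron by Omnisphero skeletonization.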

Test [13] can be described thus: IUF_NPC2-5_cytotoxicity_72hr: Cytotoxicity Assessment at 72 hours in the Leibniz Research Institute for Environmental Medicine (IUF) Neural Progenitor Cell Migration and Differentiation Assay for Cytotoxicity (NPC2-5) (AID 2284306; active = hit-call score of the fitted dose curve at least 0.9, where 1 is the maximum;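 note: LDH release into supernatant measured by resorufin fluorescence marking membrane damage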). The method in brief: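 Human fetal primary neural progenitor spheres (0.3 mm) plated on poly-D-lysine/laminin in N2 differentiation medium, exposed from day 0 at 37C. LDH-dependent resazurin-to-resorufin fluorescence in supernatant at 72 h; 7 concentrations, DMSO at most 0.1%.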

Test [14] in a line: IUF_NPC2-5_cytotoxicity_120hr: Cytotoxicity Assessment at 120 hours in the Leibniz Research Institute for Environmental Medicine (IUF) Neural Progenitor Cell Migration and Differentiation Assay (NPC2-5) (AID 2284307; active = hit-call score of the fitted dose curve at least 0.9, where 1 is the maximum). The gist of the method: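 Human fetal (GW 16-19) neural progenitor spheres (0.3 mm) plated on poly-D-lysine/laminin in N2 differentiation medium, exposed 120 h with half-medium renewal at day 3; 7 concentrations plus solvent control, DMSO ≤0.1%. LDH release in supernatant read by resorufin fluorescence.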

Test [15] in a line: IUF_NPC2-5_cell_number_120hr: Cell Number Assessment at 120 hours in the Leibniz Research Institute for Environmental Medicine (IUF) Neural Progenitor Cell Migration and Differentiation Assay (NPC2-5) (AID 2284308).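 Note: count of Hoechst-stained nuclei in migration zone around plated human neural progenitor spheres.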 The method in brief: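 Human fetal neural progenitor spheres (0.3 mm) plated on poly-D-lysine/laminin in N2 differentiation medium, exposed five days across 7 concentrations with half-medium refresh at day 3. Hoechst-positive nuclei counted in migration area at 120 h, relative to DMSO.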

Test [16] is described as follows: IUF_NPC2-5_viability_120hr: Viability Assessment at 120 hours in the Leibniz Research Institute for Environmental Medicine (IUF) Neural Progenitor Cell Migration and Differentiation Assay (NPC2-5) (AID 2284312). The method in brief:
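Human fetal neural progenitor spheres (0.3 mm) plated on poly-D-lysine/laminin in N2 differentiation medium, exposed 120 h with half-medium refresh at day 3. Viability by alamar blue resazurin fluorescence; 7 concentrations, DMSO max 0.1%.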

Test [17] in a line: CCTE_Mundy_HCI_iCellGluta_NOG_NeuriteLength: CCTE's Neurite Outgrowth Assay in iCellGluta cells for Neurite Length, Mundy Lab (AID 2284318; active = hit-call score of the fitted dose curve at least 0.9, where 1 is the maximum). The gist of the method:
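Automated high-content imaging of betaIII-tubulin (Alexa Fluor-488) and Hoechst-stained cells gave neurite length, normalized to the DMSO baseline.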

Several values for one entry are separate records, joined by “and”; a condition that tells them apart may be missing. Equal values may be shown once. Inconclusive results are not listed. Some compounds were tested as several samples or in several runs, with calls that do not always agree. Activity calls are given as the source filed them. Rule for the calls, unless noted: active = hit-call score of the fitted dose curve at least 0.9, where 1 is the maximum; inactive = score below 0.9.

Regarding `O=C(O)CCC(=O)O`, the result in test [1], in [2] and in test [3] was inactive.

For orientation: AC50 means the concentration at which the activity in the assay is half-maximal. On to `CC1=NN(c2ccc(S(=O)(=O)O)cc2)C(=O)C1N=Nc1ccccc1` (stereo unspecified), for which the compound was called inactive in [1] and in test [2]. For the same compound, in test [3], the AC50 was 10 µM (active).

Take `CCCCCCCCCCCCCC(=O)OC(C)C`: the compound was classed as inactive in test [1], in test [2] and in test [3].

`O=S(=O)(O)c1ccc(N=Nc2c(O)ccc3ccccc23)cc1`: the AC50 was 13.3 µM (active) in test [1] and 26.6 µM (active) in test [3]. Moreover, in [2], the compound was classed as inactive.

In the case of `CCCCC(CC)COC(=O)/C=C/c1ccc(OC)cc1` (stereo unspecified), in [4], the outcome was inactive.

For `C[N+](C)(C)CCCNS(=O)(=O)C(F)(F)C(F)(F)C(F)(F)C(F)(F)C(F)(F)C(F)(F)C(F)(F)C(F)(F)F`, in test [5], the AC50 is 30 µM (active) and the result was inactive. For the same compound, in [6], the AC50 was 1.04 µM (active).

With `Oc1ccc(-c2ccccc2)c(Cl)c1`, the call in test [1], in [2] and in test [3] was inactive.

For the compound `O=C(OCc1ccccc1)c1ccc(O)cc1`, the outcome in test [1], in [2] and in [3] was inactive.

Regarding `C=C[C@@]1(C)CC(=O)[C@]2(O)[C@@]3(C)[C@@H](O)CCC(C)(C)[C@@H]3[C@H](O)[C@H](OC(C)=O)[C@@]2(C)O1`, the AC50 in test [1] is 9.91 µM (active). For the same compound, the result in test [2] and in test [3] was inactive.

Consider `Cc1c(C(=O)c2c[nH]n(C)c2=O)ccc(S(C)(=O)=O)c1C1=NOCC1`, for which the compound was called inactive in test [7], in test [8], in [9], in test [10], in test [11] and in test [12]. Besides, the call in [13], in [14], in test [15], in [16] and in test [17] was inactive.

Turning to `Cc1noc(NS(=O)(=O)c2ccc(N)cc2)c1C`, the compound was called inactive in test [17].

As for `CC(C)C(=O)OCCc1ccccc1`, in test [5], the outcome was inactive.

Turning to `c1ccc(Nc2cccc3ccccc23)cc1`, the AC50 in [5] was 36.5 µM (active) and 20 µM (active).

In the case of `CCCC(C)C(=O)OCC` (stereo unspecified), the outcome in test [5] was inactive.

Turning to `O=C(Nc1ccccc1)c1cc(Cl)ccc1O`, the result in test [4] was inactive.

Turning to `CN(C)c1ccc2nc3ccc(=[N+](C)C)cc-3sc2c1`, the AC50 in test [4] is 2.73 µM (active); in [2], 10 µM (active); in [3], 2.95 µM (active). Moreover, in [1], the outcome was inactive.

In the case of `CCCCCCCCCCCCCCCCCCOS(=O)(=O)O`, in test [4], the AC50 was 19.5 µM (active).
